CRFR2-BP antag = antagonists of CRF-BP/CRF-R2 complex, primary screen, cell-based, HEK293, calcium dye fluorescence, uHTS | CRF-induced calcium fluorescence | inhibition, % at 11.8 µM | hit rate 0.59% among 350,000;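 active = inhibition of the ligand-induced calcium signal above about 50% at the single tested concentration, limit read from the data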
ANO1 activ = TMEM16A chloride channel activators or potentiators, primary screen, cell-based, HTS; B-score at 10 µM; hit rate 0.3% among 340,000; Anoctamin-1 (Mus musculus), Q8BHY3; AID 623877, 2012; HEK293 TMEM16A/YFP-H148Q/I152L, iodide quench fluorescence; stronger effect = lower value;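 active = fluorescence-ratio B-score plate-corrected deviation score at least 3 library SD below zero, with starting fluorescence score within 5 deviations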;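 also: channel opened by trigger with iodide after compound preincubation; score built on the fluorescence ratio of max minus min over baseline; more negative score means more quench and so TMEM16A activation or potentiation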
TMEM16A inh = TMEM16A chloride channel inhibitors, primary screen, cell-based, HTS; hit rate 1.2% among 310,000; AID 588511, 2011; Anoctamin-1 (Mus musculus), Q8BHY3; HEK293 TMEM16A/YFP iodide influx fluorescence, ionomycin; normalized B-score (activity score, 25-100; higher = stronger inhibition) at 10 µM;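 active = ratio plate-corrected score three or more library SD toward inhibition, starting fluorescence score within five deviations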;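 also: score derived from kinetic fluorescence span divided by baseline fluorescence per well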
CRFBP-R2 agonist = agonists of CRF-BP/CRF-R2 complex, primary screen, cell-based, HEK293, calcium dye fluorescence, uHTS; AID 588473, 2011; CRF-binding protein / CRF receptor 2 complex (human); calcium dye fluorescence (FLIPR); percent of saturating CRF peptide response; hit rate 0.46% among 350,000; activation, % at 13.2 µM;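 active = activation of at least 50%, plus an integration ratio under a set limit after plate pattern correction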;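 also: plate controls were neutral control wells without compound for no effect and CRF at EC100 for full effect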
RTF Ca sens inh = cardiac RTF calcium sensitivity inhibitors, primary screen, biochemical, IANBD-TnC fluorescence, EC70 calcium. hit rate 0.12% among 340,000. IANBD-labeled cardiac RTF, Ca2+ fluorescence. inhibition, % at 7.15 µM;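 active = inhibition above the mean inhibition of all tested compounds plus 3 SD, cut at about 17% in these data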;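 also: assay run at fixed EC70 calcium of 1.6 mM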
RTF Ca sens act = cardiac RTF calcium sensitivity activators, primary screen, biochemical, IANBD-TnC fluorescence, EC20 calcium; Troponin I, cardiac muscle (Homo sapiens) + Troponin T, cardiac muscle (Homo sapiens) + …; hit rate 0.24% among 340,000; IANBD-labeled TnC RTF fluorescence at EC20 calcium; 0% EC20 calcium, 100% full calcium; activation, % at 7.2 µM; AID 493008, 2010;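 active = activation above the mean over all tested compounds plus 3 SD, cut at about 30% in these data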;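 also: rise in fluorescence read as greater calcium sensitivity of cardiac thin filaments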
TMEM16A reconf = TMEM16A chloride channel inhibitors, confirmation, cell-based, re-confirmation. shares compounds with TMEM16A inh. HEK293 TMEM16A/YFP-H148Q, iodide quench fluorescence; ionomycin added to raise cell calcium. inhibition, % at 10 µM. AID 652189, 2013. hit rate 39% among 2,300;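 active = mean duplicate percent inhibition, scaled so buffer wells are 0 and the reference blocker 100, over three buffer SD above buffer mean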
TMEM16A Ca cntr = calcium mobilization in TMEM16A/YFP HEK293 cells, confirmation, counter-screen for TMEM16A inhibitor project; shares compounds with TMEM16A inh; Fluo4 calcium mobilization; calcium response (% of ionomycin), % at 10 µM; hit rate 2% among 2,300; AID 652231, 2013;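 active = duplicate-averaged calcium signal over 20% of the ionomycin maximum, relative to buffer baseline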;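 also: each well's signal is peak minus trough fluorescence divided by its pre-addition baseline; 0% = buffer wells and 100% = ionomycin wells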
YFP-HEK293 quench = iodide YFP quench changes in parental YFP-HEK293, counter-screen for TMEM16A inhibitor project, cell-based. shares compounds with TMEM16A inh. ionomycin. YFP ratio F(max-min)/F0 at 10 µM. 2,300 tested, under 10 active. AID 652233, 2013;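 active = yellow fluorescent protein signal ratio exceeding the buffer control mean by over 5 SD of those controls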;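 also: ratio is mean of duplicate wells from kinetic YFP trace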
ClC-1 rat inh = ClC-1 chloride channel inhibition, selectivity assay for TMEM16A inhibitor project, cell-based, voltage-dependent ClC-1 | shares compounds with TMEM16A inh | 2,300 tested, under 10 active | AID 652236, 2013 | CHO ClC-1-YFP, iodide influx fluorescence quench; iodide control reads 0, buffer control 100 | ratio percent, % at 10 µM;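 active = duplicate-mean ratio percent above the mean of iodide-only control wells, which defines zero, plus 5 of their SD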;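 also: higher percent means stronger block of ClC-1 iodide influx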
Numbers without * were called inactive; i = inactive; nt = not tested or not shown. The list is not random: actives were taken first. Their share in the collection is about 2.4%.

SMILES | CRFR2-BP antag | ANO1 activ | TMEM16A inh | CRFBP-R2 agonist | RTF Ca sens inh | RTF Ca sens act | TMEM16A reconf | TMEM16A Ca cntr | YFP-HEK293 quench | ClC-1 rat inh
COc1ccc(C=NNc2ccc([N+](=O)[O-])cc2S(=O)(=O)Nc2ccccc2C(=O)O)cc1OC | 39.2 | i | nt | 0.6 | -7.7 | 2.0 | nt | nt | nt | nt
C=CCn1c(=O)c(C(=O)Nc2ccc(C)cc2)c(O)c2ccccc21 | -4.8 | i | i | -0.5 | -7.4 | 4.5 | i | i | -1.11 | -12.5
Cc1ccccc1-c1cc(C(=O)n2cccn2)c2cc(Cl)ccc2n1 | 12.8 | i | 25* | -1.4 | 0.0 | -3.4 | i | i | -0.989 | -10.0
O=C(Nc1ccncc1)c1ccc(Cl)c(S(=O)(=O)N2CCc3ccccc32)c1 | -13.5 | i | 25* | 1.3 | 1.3 | -6.9 | 31.5%* | i | -1.12 | -30.5
COCCn1c(=O)c2c(nc3n2CC(C)CN3CCc2ccccc2)n(C)c1=O (configuration not stated) | 10.8 | i | i | 0.7 | 5.4 | -4.4 | nt | nt | nt | nt
CCOC(=O)c1c(NC(=O)COc2cccc3c2CCN(CC)C3=O)sc2c1CCC2 | -14.2 | i | i | -1.2 | 9.3 | 2.0 | nt | nt | nt | nt
CCCCSc1oc(-c2ccco2)nc1S(=O)(=O)c1ccccc1 | 1.7 | i | 25* | 1.5 | 1.5 | -4.6 | i | i | -0.739 | -9.0
CC(Sc1nnnn1-c1ccccc1)C(=O)Nc1ccc(N2CCN(C)CC2)cc1 (configuration not stated) | -1.8 | i | i | 2.1 | 2.5 | -3.5 | nt | nt | nt | nt
Cc1ccc(NC(=O)c2cc(NC(=O)c3ccccc3C(=O)O)ccc2N2CCCCC2)cc1 | 8.3 | i | i | -1.3 | -13.5 | -0.8 | nt | nt | nt | nt
COc1cc(C2C(c3ccccc3)C(c3cc(OC)cc(=O)o3)C2c2ccccc2)oc(=O)c1 (configuration not stated) | 6.9 | i | nt | -1.2 | -4.8 | -7.4 | nt | nt | nt | nt
O=C(Cc1ccccc1)Nc1cc(C(=O)c2ccccc2)ccc1N1CCOCC1 | -38.9 | i | 100* | -1.2 | -1.5 | -2.7 | i | i | -1.26 | -8.0
CC(NC(=O)COc1cccnc1[N+](=O)[O-])c1ccc(Cl)cc1 (configuration not stated) | -0.7 | i | i | -1.2 | -15.8 | 2.3 | nt | nt | nt | nt
N#C/C(=C/c1ccc(F)cc1)S(=O)(=O)c1ccccc1 | -10.0 | i | i | 0.0 | -2.5 | -5.5 | nt | nt | nt | nt
C#CCN(C(=O)c1cc(COc2cccc(C(F)(F)F)c2)on1)C1CCCCC1 | 12.6 | i | 100* | 0.9 | -4.4 | -4.4 | 54.0%* | i | -0.991 | -17.5
CN1c2ccsc2C(O)=C(C(=S)Nc2ccc(F)c(Cl)c2)S1(=O)=O | 23.2 | i | 25* | -0.6 | -6.9 | -12.5 | 21.0%* | i | -1.14 | -9.5
CC(NC(=O)c1cc2c(=O)n(C)c3ccccc3c2n1C)c1ccc2c(c1)OCCO2 (configuration not stated) | 17.7 | i | i | 1.7 | -0.4 | 4.5 | nt | nt | nt | nt
CCN1CCN(CC(=O)N2N=C(c3cccs3)CC2c2ccc(OC)c(OC)c2)C(=O)C1=O (configuration not stated) | 6.0 | i | i | 0.1 | -0.8 | 9.2 | nt | nt | nt | nt
O=C(Nc1ccccc1)Nc1ccc(Cl)c(S(=O)(=O)N2CCOCC2)c1 | -1.9 | i | 100* | 15.9 | 1.6 | 6.7 | 28.5%* | i | -0.91 | -11.5
CCc1ccc(S(=O)(=O)NCCc2csc(-c3ccccc3)n2)s1 | -17.2 | i | 100* | -0.9 | -5.1 | -8.6 | i | i | -1.07 | -26.0
Cc1nc(N2CCC(C)CC2)c2c(C)c(C(=O)O)sc2n1 | -7.9 | i | i | 2.3 | 2.5 | 0.2 | nt | nt | nt | nt
CCC(C)(C)n1nnnc1CN(Cc1ccc(Cl)cc1)Cc1ccco1 | 31.1 | i | 25* | -0.8 | -7.7 | -1.8 | 22.5%* | i | -1.1 | -15.5
COc1ccc([N+](=O)[O-])cc1NC(=O)Cc1ccccc1Cl | 30.9 | i | i | -2.0 | 2.7 | 3.8 | nt | nt | nt | nt
O=C1N(Cc2ccccc2F)c2ccccc2C12OCCCO2 | 12.7 | i | 100* | -2.4 | -0.5 | -8.6 | i | i | -1.14 | -9.0
CCOc1ccccc1NC(=O)COC(=O)COc1cccc2c1OC(C)(C)C2 | 7.1 | nt | nt | -2.1 | nt | nt | nt | nt | nt | nt
O=C(OCc1csc(-c2ccccc2)n1)c1ccc(O)cc1 | -3.5 | i | 100* | -3.7 | 11.5 | 0.8 | i | i | -1.12 | -5.5
CCCCn1c(SCc2ccc(C(=O)OC)o2)nc2cc(S(N)(=O)=O)ccc21 | 12.0 | i | 25* | -2.1 | -12.0 | -1.1 | 18.5%* | i | -1.1 | -13.0
Fc1ccc(-c2csc(N3CCC(c4ccccc4)C3)n2)cc1 (configuration not stated) | -42.6 | i | 100* | 0.2 | 7.7 | 3.7 | i | i | -0.869 | -9.5
COc1ccc2cc3cc(C(=O)N4CCN(Cc5ccc6c(c5)OCO6)CC4)oc3nc2c1 | 5.0 | i | 25* | 1.8 | -6.6 | -1.1 | i | i | -1.11 | -4.5
CCOc1ccc(-n2ccnc2SCC(=O)NCc2ccc3c(c2)OCO3)cc1 | -5.5 | i | 100* | -4.5 | -2.2 | -1.4 | 20.0%* | i | -1.19 | -7.5
